The results in this text go back to article PMC7862700, “An all-to-all approach to the identification of sequence-specific readers for epigenetic DNA modifications on cytosine”.

Experiment in all cases: DAPPL (digital affinity profiling via proximity ligation, sequencing); 10 mM Tris-HCl pH 7.5, 50 mM NaCl, 1 mM DTT, 4% glycerol, room temperature, 30 min; GST-TFs on glutathione beads, 16-mer random dsDNA library, 0.1% formaldehyde crosslink after washing; high values mean tight binding
One assay deals with T1, FLI1 (Homo sapiens, UniProt Q01543 1-452).
T1 sequence: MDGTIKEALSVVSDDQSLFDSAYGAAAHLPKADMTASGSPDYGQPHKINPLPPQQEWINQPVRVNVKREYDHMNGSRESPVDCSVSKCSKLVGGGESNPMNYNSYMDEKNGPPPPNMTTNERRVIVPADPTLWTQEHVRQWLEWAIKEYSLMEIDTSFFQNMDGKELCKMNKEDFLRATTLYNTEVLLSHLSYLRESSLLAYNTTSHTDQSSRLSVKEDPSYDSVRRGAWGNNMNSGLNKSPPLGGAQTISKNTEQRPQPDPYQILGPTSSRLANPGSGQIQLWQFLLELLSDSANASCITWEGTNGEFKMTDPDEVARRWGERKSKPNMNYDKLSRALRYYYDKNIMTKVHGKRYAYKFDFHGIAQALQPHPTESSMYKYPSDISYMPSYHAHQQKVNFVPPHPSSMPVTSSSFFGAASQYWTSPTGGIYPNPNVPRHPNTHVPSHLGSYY
As to conditions: protein: recombinant; tags: N-terminal GST; dsDNA, one strand shown. In short, it runs like this: (§1)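 In yeast, human transcription factors were expressed with a GST fusion, then pulled down on glutathione beads and given DNA barcodes. Pooled with a tag-only sample, they were exposed to 200 nmole of a 16-mer random double-stranded DNA library (Tris/NaCl/DTT/glycerol buffer, room temperature, 30 min), washed, crosslinked with 0.1% formaldehyde, proximity-ligated using BsaI/T4 ligase for 1 h at 37 °C, PCR-amplified and read on an Illumina NextSeq500. Each hexamer's frequency of reads for a factor, divided by the matching frequency for the tag-only sample, gives the binding signal.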

The target in a further assay is T2, ELK1 (Homo sapiens, UniProt P19419 1-428).
T2 sequence: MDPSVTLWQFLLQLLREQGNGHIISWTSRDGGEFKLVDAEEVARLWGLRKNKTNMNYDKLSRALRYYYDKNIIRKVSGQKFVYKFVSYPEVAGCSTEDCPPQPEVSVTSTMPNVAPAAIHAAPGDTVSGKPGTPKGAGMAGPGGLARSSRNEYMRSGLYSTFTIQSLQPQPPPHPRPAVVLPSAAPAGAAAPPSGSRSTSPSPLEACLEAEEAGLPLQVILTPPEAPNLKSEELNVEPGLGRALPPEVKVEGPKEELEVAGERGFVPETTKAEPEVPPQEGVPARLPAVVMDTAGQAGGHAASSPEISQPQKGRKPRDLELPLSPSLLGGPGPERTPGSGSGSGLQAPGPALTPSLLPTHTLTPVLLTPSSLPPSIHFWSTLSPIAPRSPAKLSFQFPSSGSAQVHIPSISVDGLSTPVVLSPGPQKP
As to conditions: protein: recombinant; tags: N-terminal GST; dsDNA, one strand shown. A digest of the protocol:
as §1

Another assay concerns the target T3, GABPA (Homo sapiens, UniProt Q06546 1-454).
T3 sequence: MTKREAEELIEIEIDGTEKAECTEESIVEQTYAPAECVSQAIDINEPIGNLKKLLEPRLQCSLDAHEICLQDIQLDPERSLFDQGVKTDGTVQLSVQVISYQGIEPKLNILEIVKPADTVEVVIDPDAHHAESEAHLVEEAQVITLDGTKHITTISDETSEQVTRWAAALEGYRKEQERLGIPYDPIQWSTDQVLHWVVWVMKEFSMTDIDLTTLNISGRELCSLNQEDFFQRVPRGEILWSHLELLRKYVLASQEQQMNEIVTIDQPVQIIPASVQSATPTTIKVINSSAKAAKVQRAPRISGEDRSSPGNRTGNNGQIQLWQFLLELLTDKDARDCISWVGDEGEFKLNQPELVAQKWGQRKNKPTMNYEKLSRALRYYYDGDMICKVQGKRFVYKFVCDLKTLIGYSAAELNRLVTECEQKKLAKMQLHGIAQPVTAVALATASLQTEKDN
As to conditions: protein: recombinant; tags: N-terminal GST; dsDNA, one strand shown. A digest of the protocol:
as §1

For the next assay, the target named is T4, ERG (Homo sapiens, UniProt P11308 1-479).
T4 sequence: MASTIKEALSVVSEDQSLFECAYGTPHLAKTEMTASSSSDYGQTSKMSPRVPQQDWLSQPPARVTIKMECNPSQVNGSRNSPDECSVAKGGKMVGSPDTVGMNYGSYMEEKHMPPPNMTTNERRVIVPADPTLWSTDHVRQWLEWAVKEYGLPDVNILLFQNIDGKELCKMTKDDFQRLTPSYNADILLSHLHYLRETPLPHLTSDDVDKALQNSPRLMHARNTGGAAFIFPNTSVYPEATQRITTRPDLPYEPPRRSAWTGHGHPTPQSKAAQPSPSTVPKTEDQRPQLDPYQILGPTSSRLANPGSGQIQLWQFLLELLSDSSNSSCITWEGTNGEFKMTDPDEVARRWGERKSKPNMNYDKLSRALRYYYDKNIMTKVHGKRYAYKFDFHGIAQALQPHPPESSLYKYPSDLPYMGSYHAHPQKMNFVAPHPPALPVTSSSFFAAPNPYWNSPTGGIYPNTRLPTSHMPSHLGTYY
As to conditions: protein: recombinant; tags: N-terminal GST; dsDNA, one strand shown. A digest of the protocol: as §1

For another assay, the target named is ELF1 (Homo sapiens, UniProt P32519 1-619). As to conditions: protein: recombinant; tags: N-terminal GST; dsDNA, one strand shown. In short, it runs like this: as §1
A further assay addresses T5, EHF (Homo sapiens, UniProt Q9NZC4 1-300).
T5 sequence: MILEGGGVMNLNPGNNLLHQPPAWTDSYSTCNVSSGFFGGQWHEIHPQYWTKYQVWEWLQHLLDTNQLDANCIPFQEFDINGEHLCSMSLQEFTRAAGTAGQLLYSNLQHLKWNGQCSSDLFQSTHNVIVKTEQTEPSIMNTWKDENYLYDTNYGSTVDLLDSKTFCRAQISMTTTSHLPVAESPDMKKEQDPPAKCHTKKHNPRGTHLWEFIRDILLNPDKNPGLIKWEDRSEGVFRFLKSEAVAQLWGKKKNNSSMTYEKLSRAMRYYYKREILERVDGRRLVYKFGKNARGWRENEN
As to conditions: protein: recombinant; tags: N-terminal GST; dsDNA, one strand shown. A digest of the protocol:
as §1

The next assay has as its target SPI1 (Homo sapiens, UniProt P17947 1-270). As to conditions: protein: recombinant; tags: N-terminal GST; dsDNA, one strand shown. A digest of the protocol:
as §1

A further assay has as its target SPIB (Homo sapiens, UniProt Q01892 1-262). As to conditions: protein: recombinant; tags: N-terminal GST; dsDNA, one strand shown. A digest of the protocol:
as §1

In another assay the target is T6, ELK3 (Homo sapiens, UniProt P41970 1-407).
T6 sequence: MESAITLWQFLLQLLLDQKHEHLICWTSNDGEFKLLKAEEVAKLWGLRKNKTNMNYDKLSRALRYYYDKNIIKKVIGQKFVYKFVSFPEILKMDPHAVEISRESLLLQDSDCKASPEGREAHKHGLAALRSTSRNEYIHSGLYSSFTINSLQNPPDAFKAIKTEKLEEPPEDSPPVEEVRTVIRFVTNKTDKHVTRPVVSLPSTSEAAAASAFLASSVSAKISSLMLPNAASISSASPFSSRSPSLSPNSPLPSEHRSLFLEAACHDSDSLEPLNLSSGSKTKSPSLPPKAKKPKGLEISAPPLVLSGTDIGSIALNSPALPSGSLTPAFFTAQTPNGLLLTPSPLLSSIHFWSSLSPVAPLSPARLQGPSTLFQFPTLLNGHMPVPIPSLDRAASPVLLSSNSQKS
As to conditions: protein: recombinant; tags: N-terminal GST; dsDNA, one strand shown. A digest of the protocol:
as §1

For another assay, the target named is T7, FEV (Homo sapiens, UniProt Q99581 1-238).
T7 sequence: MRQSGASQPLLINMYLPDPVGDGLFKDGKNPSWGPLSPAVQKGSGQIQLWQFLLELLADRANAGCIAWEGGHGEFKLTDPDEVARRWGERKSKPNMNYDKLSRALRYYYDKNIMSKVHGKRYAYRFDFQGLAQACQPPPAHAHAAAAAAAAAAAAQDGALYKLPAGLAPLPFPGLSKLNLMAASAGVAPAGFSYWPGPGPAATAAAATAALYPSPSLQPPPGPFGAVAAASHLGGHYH
As to conditions: protein: recombinant; tags: N-terminal GST; dsDNA, one strand shown. In short, it runs like this: as §1

A further assay deals with ETV5 (Homo sapiens, UniProt P41161 1-510). As to conditions: protein: recombinant; tags: N-terminal GST; dsDNA, one strand shown. A digest of the protocol: as §1
A further assay has as its target HSF1 (Homo sapiens, UniProt Q00613 1-529). As to conditions: protein: recombinant; tags: N-terminal GST; chain copies: 3; dsDNA, one strand shown. In short, it runs like this:
as §1

The target in another assay is T8, SPIC (Homo sapiens, UniProt Q8N5J4 1-248).
T8 sequence: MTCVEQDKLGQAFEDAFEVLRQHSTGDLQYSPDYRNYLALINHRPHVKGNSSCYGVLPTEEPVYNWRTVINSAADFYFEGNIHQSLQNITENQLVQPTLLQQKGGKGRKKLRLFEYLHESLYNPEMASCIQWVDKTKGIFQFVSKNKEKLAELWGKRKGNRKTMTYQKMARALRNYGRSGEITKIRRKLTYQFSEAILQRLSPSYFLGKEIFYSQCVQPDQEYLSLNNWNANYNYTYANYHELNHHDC
As to conditions: protein: recombinant; tags: N-terminal GST; dsDNA, one strand shown. In short, it runs like this:
as §1

Another assay concerns the target ELF4 (Homo sapiens, UniProt Q99607 1-663). As to conditions: protein: recombinant; tags: N-terminal GST; dsDNA, one strand shown. In short, it runs like this: as §1
Another assay addresses T9, ELK4 (Homo sapiens, UniProt P28324-2 1-405).
T9 sequence: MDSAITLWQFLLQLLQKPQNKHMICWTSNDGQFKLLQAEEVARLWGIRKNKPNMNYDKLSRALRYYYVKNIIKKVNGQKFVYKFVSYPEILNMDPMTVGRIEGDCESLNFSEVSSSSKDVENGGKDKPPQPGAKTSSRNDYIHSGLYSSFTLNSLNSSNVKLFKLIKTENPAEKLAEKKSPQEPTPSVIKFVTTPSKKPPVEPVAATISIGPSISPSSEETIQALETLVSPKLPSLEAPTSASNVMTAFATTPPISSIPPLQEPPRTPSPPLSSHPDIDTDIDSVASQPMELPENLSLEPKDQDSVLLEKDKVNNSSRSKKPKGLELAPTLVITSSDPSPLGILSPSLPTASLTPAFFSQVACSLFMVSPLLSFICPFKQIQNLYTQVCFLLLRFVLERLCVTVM
As to conditions: protein: recombinant; tags: N-terminal GST; dsDNA, one strand shown. A digest of the protocol: as §1

For the next assay, the target named is T10, ETV2 (Homo sapiens, UniProt O00321 1-342).
T10 sequence: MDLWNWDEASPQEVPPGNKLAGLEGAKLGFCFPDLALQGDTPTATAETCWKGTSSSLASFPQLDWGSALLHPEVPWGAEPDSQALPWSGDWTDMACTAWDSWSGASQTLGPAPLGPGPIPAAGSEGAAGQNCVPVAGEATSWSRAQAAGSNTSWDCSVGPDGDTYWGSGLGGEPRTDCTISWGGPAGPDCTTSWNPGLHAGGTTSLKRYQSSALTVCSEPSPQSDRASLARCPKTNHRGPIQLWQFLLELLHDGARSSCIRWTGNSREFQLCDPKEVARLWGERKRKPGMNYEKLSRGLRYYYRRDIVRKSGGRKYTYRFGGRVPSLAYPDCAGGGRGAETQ
As to conditions: protein: recombinant; tags: N-terminal GST; dsDNA, one strand shown. In short, it runs like this:
as §1

For another assay, the target named is T11, ELF3 (Homo sapiens, UniProt P78545 1-371).
T11 sequence: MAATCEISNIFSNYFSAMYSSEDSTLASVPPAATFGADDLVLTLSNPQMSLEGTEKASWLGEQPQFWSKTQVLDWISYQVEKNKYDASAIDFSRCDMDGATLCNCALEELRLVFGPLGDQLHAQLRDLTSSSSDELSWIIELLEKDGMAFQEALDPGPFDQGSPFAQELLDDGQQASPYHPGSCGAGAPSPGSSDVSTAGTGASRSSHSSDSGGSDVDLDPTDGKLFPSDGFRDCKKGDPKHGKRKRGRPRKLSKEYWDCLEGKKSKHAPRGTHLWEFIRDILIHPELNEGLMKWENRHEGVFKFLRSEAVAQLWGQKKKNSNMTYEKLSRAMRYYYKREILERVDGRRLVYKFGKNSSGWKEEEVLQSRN
As to conditions: protein: recombinant; tags: N-terminal GST; dsDNA, one strand shown. In short, it runs like this:
as §1

A further assay has as its target CRX (Homo sapiens, UniProt O43186 1-299). As to conditions: protein: recombinant; tags: N-terminal GST; dsDNA, one strand shown. In short, it runs like this: as §1
For a further assay, the target named is ETV1 (Homo sapiens, UniProt P50549 1-477). As to conditions: protein: recombinant; tags: N-terminal GST; dsDNA, one strand shown. A digest of the protocol: as §1
ETV1, sequence (P50549 whole entry): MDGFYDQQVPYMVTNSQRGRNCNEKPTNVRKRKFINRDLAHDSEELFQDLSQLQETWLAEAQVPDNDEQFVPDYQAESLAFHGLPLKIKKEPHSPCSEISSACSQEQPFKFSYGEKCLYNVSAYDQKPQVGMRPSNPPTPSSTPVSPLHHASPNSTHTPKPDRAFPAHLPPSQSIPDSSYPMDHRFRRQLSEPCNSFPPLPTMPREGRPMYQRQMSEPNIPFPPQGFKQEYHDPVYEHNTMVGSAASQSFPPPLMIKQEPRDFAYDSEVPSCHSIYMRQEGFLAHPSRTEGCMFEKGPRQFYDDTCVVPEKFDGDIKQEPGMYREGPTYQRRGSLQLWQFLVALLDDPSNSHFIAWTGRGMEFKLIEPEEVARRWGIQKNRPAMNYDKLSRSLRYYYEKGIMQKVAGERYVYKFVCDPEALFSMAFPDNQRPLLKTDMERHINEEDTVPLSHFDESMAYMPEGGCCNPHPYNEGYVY

CRX, sequence (O43186 whole entry): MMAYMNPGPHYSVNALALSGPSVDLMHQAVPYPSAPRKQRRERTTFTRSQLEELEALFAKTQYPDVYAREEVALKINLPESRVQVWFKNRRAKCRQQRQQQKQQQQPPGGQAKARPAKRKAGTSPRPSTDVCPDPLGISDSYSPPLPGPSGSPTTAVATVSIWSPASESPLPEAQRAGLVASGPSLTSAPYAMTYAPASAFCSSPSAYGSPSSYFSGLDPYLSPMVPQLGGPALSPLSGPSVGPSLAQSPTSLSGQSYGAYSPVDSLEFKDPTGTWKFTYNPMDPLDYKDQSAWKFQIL
HSF1, sequence (Q00613 whole entry): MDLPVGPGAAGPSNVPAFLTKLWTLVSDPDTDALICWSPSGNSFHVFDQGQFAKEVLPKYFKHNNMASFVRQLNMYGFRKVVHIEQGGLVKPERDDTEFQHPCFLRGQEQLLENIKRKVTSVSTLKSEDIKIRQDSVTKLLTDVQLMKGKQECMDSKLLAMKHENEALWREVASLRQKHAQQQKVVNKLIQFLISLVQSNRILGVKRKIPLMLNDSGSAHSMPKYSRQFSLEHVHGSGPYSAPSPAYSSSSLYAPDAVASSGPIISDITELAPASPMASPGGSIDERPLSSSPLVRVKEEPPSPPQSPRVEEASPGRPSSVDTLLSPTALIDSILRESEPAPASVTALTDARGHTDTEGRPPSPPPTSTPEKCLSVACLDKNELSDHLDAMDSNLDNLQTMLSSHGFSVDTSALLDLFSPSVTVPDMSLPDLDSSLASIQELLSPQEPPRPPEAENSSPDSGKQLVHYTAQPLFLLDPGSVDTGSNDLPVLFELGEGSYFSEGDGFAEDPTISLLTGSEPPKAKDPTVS
ELF1, sequence (P32519 whole entry): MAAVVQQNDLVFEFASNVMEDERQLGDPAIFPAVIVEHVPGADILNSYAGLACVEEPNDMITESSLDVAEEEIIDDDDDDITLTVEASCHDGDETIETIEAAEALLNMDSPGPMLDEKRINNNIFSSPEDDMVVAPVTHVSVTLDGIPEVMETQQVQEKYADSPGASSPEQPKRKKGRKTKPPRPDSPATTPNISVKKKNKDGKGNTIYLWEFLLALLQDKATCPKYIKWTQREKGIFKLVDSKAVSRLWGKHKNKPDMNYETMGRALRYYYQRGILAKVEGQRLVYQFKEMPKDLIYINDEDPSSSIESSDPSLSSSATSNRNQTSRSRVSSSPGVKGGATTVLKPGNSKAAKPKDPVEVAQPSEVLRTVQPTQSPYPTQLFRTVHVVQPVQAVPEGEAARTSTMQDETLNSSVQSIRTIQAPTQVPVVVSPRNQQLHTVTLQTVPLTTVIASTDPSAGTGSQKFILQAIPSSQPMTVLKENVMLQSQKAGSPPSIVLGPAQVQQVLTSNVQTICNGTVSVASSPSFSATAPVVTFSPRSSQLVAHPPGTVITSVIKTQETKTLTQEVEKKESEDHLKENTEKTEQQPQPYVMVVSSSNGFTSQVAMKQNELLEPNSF
SPIB, sequence (Q01892 whole entry): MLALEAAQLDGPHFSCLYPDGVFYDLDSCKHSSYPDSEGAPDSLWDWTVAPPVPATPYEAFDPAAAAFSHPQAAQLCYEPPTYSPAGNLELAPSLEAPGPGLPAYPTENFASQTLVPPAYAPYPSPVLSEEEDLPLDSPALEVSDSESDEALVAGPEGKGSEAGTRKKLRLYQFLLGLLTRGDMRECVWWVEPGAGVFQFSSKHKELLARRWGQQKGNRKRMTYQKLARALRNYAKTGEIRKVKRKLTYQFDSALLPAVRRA
ELF4, sequence (Q99607 whole entry): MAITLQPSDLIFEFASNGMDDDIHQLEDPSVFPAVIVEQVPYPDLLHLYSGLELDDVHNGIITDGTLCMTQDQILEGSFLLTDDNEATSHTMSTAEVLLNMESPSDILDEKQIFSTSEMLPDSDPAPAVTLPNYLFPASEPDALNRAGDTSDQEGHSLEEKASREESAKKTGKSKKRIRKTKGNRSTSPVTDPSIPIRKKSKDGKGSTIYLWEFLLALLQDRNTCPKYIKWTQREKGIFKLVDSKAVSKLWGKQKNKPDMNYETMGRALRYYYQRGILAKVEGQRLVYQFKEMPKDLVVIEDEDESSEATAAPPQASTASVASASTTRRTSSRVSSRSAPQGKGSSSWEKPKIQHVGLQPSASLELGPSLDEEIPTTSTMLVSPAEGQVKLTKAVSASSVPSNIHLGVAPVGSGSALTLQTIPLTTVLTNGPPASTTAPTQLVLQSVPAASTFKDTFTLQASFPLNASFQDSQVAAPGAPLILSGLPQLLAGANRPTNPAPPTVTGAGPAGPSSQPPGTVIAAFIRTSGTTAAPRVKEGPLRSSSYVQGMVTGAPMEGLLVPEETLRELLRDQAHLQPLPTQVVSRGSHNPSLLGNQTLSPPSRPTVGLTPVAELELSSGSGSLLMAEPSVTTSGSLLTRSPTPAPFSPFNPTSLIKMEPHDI
ETV5, sequence (P41161 whole entry): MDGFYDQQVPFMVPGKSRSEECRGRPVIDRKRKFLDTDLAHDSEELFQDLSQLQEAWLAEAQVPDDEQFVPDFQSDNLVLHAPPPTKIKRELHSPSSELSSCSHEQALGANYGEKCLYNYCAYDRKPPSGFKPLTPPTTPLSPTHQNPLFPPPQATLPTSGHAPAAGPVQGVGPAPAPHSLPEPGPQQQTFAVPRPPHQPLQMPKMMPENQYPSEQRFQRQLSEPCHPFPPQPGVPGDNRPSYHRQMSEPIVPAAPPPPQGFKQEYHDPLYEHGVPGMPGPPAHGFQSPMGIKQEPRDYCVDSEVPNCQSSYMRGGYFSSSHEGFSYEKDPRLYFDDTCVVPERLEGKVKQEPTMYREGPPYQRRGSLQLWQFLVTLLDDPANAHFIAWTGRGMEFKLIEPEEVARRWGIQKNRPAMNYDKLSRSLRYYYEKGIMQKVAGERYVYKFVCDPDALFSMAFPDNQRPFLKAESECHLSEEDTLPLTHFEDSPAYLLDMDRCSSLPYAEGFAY

For the sequence TCCATC, the binding signal with FLI1 is 1.28 fold enrichment (6-mer frequency, TF over GST control); in the assay with ELK1, 1.28 fold enrichment (6-mer frequency, TF over GST control); in the assay with GABPA, 1.15 fold enrichment (6-mer frequency, TF over GST control); with ERG, 1.17 fold enrichment (6-mer frequency, TF over GST control); in the assay with ELF1 it was 1.29 fold enrichment (6-mer frequency, TF over GST control); in the assay with EHF, 1.2 fold enrichment (6-mer frequency, TF over GST control). Moreover, the binding signal with SPI1 is 1.19 fold enrichment (6-mer frequency, TF over GST control); with SPIB, 1.16 fold enrichment (6-mer frequency, TF over GST control); in the assay with ELK3, 1.28 fold enrichment (6-mer frequency, TF over GST control); in the assay with FEV, 1.21 fold enrichment (6-mer frequency, TF over GST control); with ETV5 it was 1.22 fold enrichment (6-mer frequency, TF over GST control); with HSF1, 1.16 fold enrichment (6-mer frequency, TF over GST control). Besides, the binding signal is 1.06 fold enrichment (6-mer frequency, TF over GST control) with SPIC; 1.13 fold enrichment (6-mer frequency, TF over GST control) with ELF4; 1.26 fold enrichment (6-mer frequency, TF over GST control) in the assay with ELK4; 1.32 fold enrichment (6-mer frequency, TF over GST control) with ETV2; 1.11 fold enrichment (6-mer frequency, TF over GST control) in the assay with ELF3; 1.15 fold enrichment (6-mer frequency, TF over GST control) with CRX. The binding signal in the assay with ETV1 was 1.17 fold enrichment (6-mer frequency, TF over GST control).
